Measurements from PubChem BioAssay AID624487 (NMMLSC, 2012).
Results with a measured potency or affinity are listed apart. A number with no mark means an inactive call.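 Rule for the calls: active = fitted EC50, the dose giving half the maximal drop in porphyrin signal, under 100 µM; inactive = the rest.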

Target: ATP-binding cassette sub-family B member 6 (Homo sapiens) (UniProt Q9NP58)
Assay: ABCB6 transporter inhibitors, porphyrin accumulation, dose response, flow cytometry, K562-ABCB6 cells, cherry pick 02 (AID 624487)
Conditions: 1 h; series mostly up to 100 µM; response, % of control (lower = inhibition): at the top concentration

ATP-binding cassette sub-family B member 6 (Homo sapiens), sequence (Q9NP58 whole entry, looked up): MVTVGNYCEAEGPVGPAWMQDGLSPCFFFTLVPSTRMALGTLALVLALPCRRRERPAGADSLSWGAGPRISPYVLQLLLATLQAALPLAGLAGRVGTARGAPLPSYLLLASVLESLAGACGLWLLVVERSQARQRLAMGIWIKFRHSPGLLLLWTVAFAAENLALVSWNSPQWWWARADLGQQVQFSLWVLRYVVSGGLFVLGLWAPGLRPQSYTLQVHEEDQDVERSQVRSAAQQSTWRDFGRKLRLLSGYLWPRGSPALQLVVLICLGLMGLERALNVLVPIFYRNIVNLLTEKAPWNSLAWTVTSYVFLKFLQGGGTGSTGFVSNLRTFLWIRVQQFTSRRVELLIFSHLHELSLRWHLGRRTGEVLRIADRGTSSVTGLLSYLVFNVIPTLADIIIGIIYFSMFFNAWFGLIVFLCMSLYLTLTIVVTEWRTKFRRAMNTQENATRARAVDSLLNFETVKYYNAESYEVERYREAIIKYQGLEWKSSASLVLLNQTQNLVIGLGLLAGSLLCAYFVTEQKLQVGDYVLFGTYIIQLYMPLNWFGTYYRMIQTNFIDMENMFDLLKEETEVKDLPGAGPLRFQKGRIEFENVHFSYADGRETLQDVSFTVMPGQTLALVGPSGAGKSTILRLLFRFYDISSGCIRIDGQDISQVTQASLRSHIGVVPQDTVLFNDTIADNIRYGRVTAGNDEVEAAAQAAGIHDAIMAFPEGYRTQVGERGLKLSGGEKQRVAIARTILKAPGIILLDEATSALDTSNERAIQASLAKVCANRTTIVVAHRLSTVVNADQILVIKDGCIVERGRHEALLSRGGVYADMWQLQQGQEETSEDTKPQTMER

First: CCc1nnc(NC(=O)c2nc(S(=O)(=O)Cc3ccccc3)ncc2Cl)s1
Second: Cc1nnc(NC(=O)c2nc(S(=O)(=O)Cc3ccccc3)ncc2Cl)s1
The “response, % of control (lower = inhibition)” value of the first is higher: 86.1% for the first, 70.9% for the second.

Going from CCOc1ccccc1NC(=O)c1nc(S(=O)(=O)Cc2ccccc2)ncc1Cl to COc1ccc(OC)c(NC(=O)c2nc(S(=O)(=O)Cc3ccccc3)ncc2Cl)c1, the “response, % of control (lower = inhibition)” value rises from 56.6% to 180%.

Compared with Cc1ccc(CS(=O)(=O)c2ncc(Cl)c(C(=O)Nc3nnc(C)s3)n2)cc1, CCCc1nnc(NC(=O)c2nc(S(=O)(=O)Cc3ccc(C)cc3)ncc2Cl)s1 is lower in “response, % of control (lower = inhibition)” value: 82.2% for the first, 68.2% for the second.

Compared with CCOC(=O)c1ccc(NC(=O)c2nc(S(=O)(=O)Cc3ccccc3)ncc2Cl)cc1, Cc1ccc(CS(=O)(=O)c2ncc(Cl)c(C(=O)Nc3ccc(OC(F)F)cc3)n2)cc1 is higher in “response, % of control (lower = inhibition)” value: 49% for the first, 50.5% for the second.

First: COc1ccc(NC(=O)c2nc(S(=O)(=O)Cc3cccc(C)c3)ncc2Cl)c(OC)c1
Second: Cc1cccc(CS(=O)(=O)c2ncc(Cl)c(C(=O)Nc3nnc(C(C)C)s3)n2)c1
The “response, % of control (lower = inhibition)” value of the first is higher: 188% for the first, 67.9% for the second.

First: CC(C)c1nnc(NC(=O)c2nc(S(=O)(=O)Cc3ccc(F)cc3)ncc2Cl)s1
Second: CCc1nnc(NC(=O)c2nc(S(=O)(=O)Cc3cccc(C)c3)ncc2Cl)s1
The “response, % of control (lower = inhibition)” value of the first is lower: 79.1% for the first, 81.6% for the second.

With Cc1nnc(NC(=O)c2nc(S(=O)(=O)Cc3ccccc3C)ncc2Cl)s1 the “response, % of control (lower = inhibition)” value was 87%.
